From PubChem
Pf growth 96h: P. falciparum growth inhibition at 96 hours; P. falciparum luciferase reporter growth, 96 h; Potency, µM (series often up to 28.7 µM), inactives show top-dose activity change, negative = inhibition, actives largely listed as inhibitors; AID 504834; 6.9% of 320,000 active; further: potency means the concentration at half of the fitted maximal effect; on the % scale 0 is the no-effect control and ±100 the full control effect
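96 h incubation, 37 C, 5% CO2, of luciferase-reporter P. falciparum-infected RBCs (2% hematocrit, 0.05% parasitemia final) with test compounds; endpoint luminescence.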
Sm TGR inh: S. mansoni TGR enzyme inhibition; AID 485364; purified TGR, DTNB reduction, TNB absorbance 405 nm; Q962Y6; Potency, µM (doses to about 114 µM), inactives show at the top dose activity change, negative = inhibition, most hits filed as inhibitors; 3% of 360,000 active; further: potency means the concentration at half of the fitted maximal effect; on the % scale 0 is the no-effect control and ±100 the full control effect; nearly all actives have a fitted effect of over 60% in size
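First, TGR (20 nM dispensed) and NADPH were mixed with compound. Second, a 15 min room-temperature incubation followed. Third, further NADPH and then DTNB were added to start the reaction. Finally, TNB absorbance was monitored kinetically.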
AMA1-RON2 inh: inhibitors of Plasmodium falciparum AMA1-RON2 interaction. 0.2% of 360,000 active. Potency, µM (titrated, usually from 58.2 µM), inactives show at the highest dose activity change, negative = inhibition, most hits filed as inhibitors. AID 720542. AlphaScreen AMA1-biotinylated RON2 peptide binding;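 further: potency means the concentration at half of the fitted maximal effect; 0% = vehicle wells and -100% = peptide control; nearly all actives have a fitted effect of over 45% in size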
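AMA1 (3D7) with his tag at 25 nM final met compounds first, then biotinylated RON2 peptide at 25 nM; detection used donor plus acceptor beads, 10 µg/mL apiece, read by AlphaScreen after 30 min at room temperature.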
Pf growth 48h: inhibits P. falciparum growth in the first generation, 48 h; Potency, µM (top dose mostly 28.7 µM), inactives show at the top dose activity change, negative = inhibition, most hits filed as inhibitors; AID 504832; 5.9% of 310,000 active; P. falciparum luciferase growth in erythrocytes, 48 h; further: potency means the concentration at half of the fitted maximal effect; on the % scale 0 is the no-effect control and ±100 the full control effect
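Luciferase-expressing P. falciparum in infected erythrocytes (2% hematocrit, 0.1% parasitemia final) in RPMI 1640/0.5% Albumax were exposed to compound for 48 hours at 37 C, 5% CO2; growth read as luminescence.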
NS1 function inh: inhibitors of influenza NS1 protein function. 0.4% of 270,000 active. AID 2326. Potency, µM (top dose mostly 46.1 µM), inactives show top-dose activity, positive = more growth; calls by dose curve; further: potency means the concentration at half of the fitted maximal effect; actives are rising curves; nearly all actives have a fitted effect of over 50% in size
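Compounds were scored for reversing the slow growth caused by influenza A NS1 in S. cerevisiae, measured by optical density at 600 nm. Assay medium contained 2% galactose at pH 6.0; NS1-free yeast of the same strain were the positive control.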
Flu NS1 inh: influenza NS1 function inhibition validation | activity change, negative = inhibition, % at 32.9 µM | AID 492980 | shares compounds with NS1 function inh | 1,400 tested, under 10 active | influenza NS1 function cell assay, 15-point titration; calls by dose curve; further: 0% is about no effect
Active calls of the source: *; ? = inconclusive; · = no result given; [ ] = remark or other dose. Sampled rows, rich in hits. Any-hit rate of the full collection: about 11%. Unless noted, the call rests on the fitted dose curve; in most records, active means well fitted curve in the direction sought with a large enough effect; inconclusive means small, poorly fitted or top-dose-only effect, or another doubt; inactive means no such curve, though single readings can be large; an effect the other way counts as inactive or inconclusive.

SMILES	Pf growth 96h	Sm TGR inh	AMA1-RON2 inh	Pf growth 48h	NS1 function inh	Flu NS1 inh
Cc1c(C(=O)N(C)C)sc2c1c(=O)n(-c1ccc(Cl)cc1)c(=O)n2CC(=O)C(C)(C)C	·	-9%	·	·	·	·
O=c1c(Cl)c(N2CCN(S(=O)(=O)c3ccccc3)CC2)cnn1-c1ccccc1	166%	0%	-9%	0%	-1%	·
CCOC(=O)C1=C(CSc2nc3c(cc2C#N)CN(C)CC3)OC(N)=C(C#N)C1c1ccc(F)cc1 (stereo not given)	?	-28%	?	·	10µM*	29
COc1ccc(-n2c(=S)[nH]c3cc(C(=O)NCc4ccco4)ccc3c2=O)c(OC)c1	?	-5%	84%	·	13µM*	4
COc1ccccc1Cn1c(=O)c2ccccc2n2c(Sc3ncnc4sccc34)nnc12	17%	-12%	-11%	?	-51%	·
N[C@H](CO)C(=O)NCC(=O)O	·	·	·	·	-1%	·
CCCCNC(=O)C1CCN(S(=O)(=O)c2cc(Br)cc3c2N(C(=O)CC)CC3)CC1	·	-7%	·	·	·	·
COC(=O)C1CC(c2ccccc2)N(c2ccccc2)O1 (stereo not given)	·	·	17%	·	·	·
CCC1CCCN1Cn1cnc2c([nH]c3ccc(C)cc32)c1=O (stereo not given)	34%	-2%	10%	-13%	?	-23
O=C(COc1ccccc1Cl)N1CCN(c2ccc([N+](=O)[O-])c(N3CCCCC3)c2)CC1	?	0%	-7%	?	?	-17
COc1cc(CNc2ccc(CNc3ncn[nH]3)cc2)ccc1OCc1ccccc1	-12%	3%	-25%	-20%	?	3
CC12CN(C(=O)c3ccc([N+](=O)[O-])cc3)CC(C)(CN(C(=O)c3ccc([N+](=O)[O-])cc3)C1)C2=O	7%	18%	-11%	-15%	4%	·
COc1ccc(S(=O)(=O)n2nc(OC(=O)c3c(-c4ccccc4Cl)noc3C)cc2N)cc1	55%	0%	-16%	9%	10µM*	-1
O=C(c1cnn2c(C(F)(F)F)cc(-c3cccs3)nc12)N1CCN(C(c2ccccc2)c2ccccc2)CC1	?	-13%	15%	0.93µM*	16µM*	7
CCCC(=O)Nc1ccc(Cl)c(NC(=S)NC(=O)c2cc3ccccc3o2)c1	-6%	-6%	2%	2%	?	1
CCCC(=O)Nc1c2c(nn1-c1ccc(C)cc1)CS(=O)(=O)C2	27%	-13%	-3%	5%	7%	·
Cc1ccc(C(=O)Nc2ccccc2C(=O)O)cc1S(=O)(=O)Nc1ccccc1	14%	4%	-2%	1%	16µM*	28
N=c1c(C(=O)NCc2ccco2)cc2c(=O)n3ccccc3nc2n1Cc1ccc(Cl)cc1	2.3µM*	-29%	4%	10µM*	7.9µM*	-27
NC(=S)NNC(=O)c1cccc(Cl)c1	0%	8%	46%	9%	3.2µM*	7
O=C(NC(c1ccccc1)c1ccc2ccccc2n1)C1CCN(Cc2cccc(C(F)(F)F)c2)CC1 (stereo not given)	·	·	-25%	·	·	·
COc1cc(/C=C2/C(=O)N(c3ccc(Br)cc3)N=C2C)cc(OC)c1OC	26%	14%	-3%	0%	11µM*	-17
CCOc1ccc(S(=O)(=O)N2CCCCC2)cc1NC(=O)Cc1cccs1	?	-4%	-14%	?	·	·
Cc1nn(C)cc1/C=N\NC(=O)c1csc2c1CCCC2	0%	-1%	11%	-11%	?	2
Cc1cccn2c(=O)c(C(=O)NCc3ccc(F)cc3)c(O)nc12	·	6%	·	·	·	·
Cc1ccc(C)c(CN2C(=O)CSc3ccc(C(=O)NCCc4ccc(Cl)cc4)cc32)c1	·	-2%	·	·	·	·
SMILES	Pf growth 96h	Sm TGR inh	AMA1-RON2 inh	Pf growth 48h	NS1 function inh	Flu NS1 inh
Cc1cc2cc(CNC(=O)c3ccc(C)c([N+](=O)[O-])c3)ccc2[nH]1	-1%	-23%	-2%	13%	8.9µM*	-23
CC(C)OC(=O)/C(=C\C=C\c1ccccc1)NC(=O)c1ccccc1	10%	22%	-13%	12µM*	?	-3
COc1ccc(S(=O)(=O)NCC(c2ccco2)N2CCOCC2)cc1C (stereo not given)	·	-6%	·	·	·	·
CC(C)N1CCN(c2ccc(OCC3COC(Cn4cncn4)(c4ccc(Cl)cc4Cl)O3)cc2)CC1 (stereo not given)	·	·	-8%	·	·	·
COc1ccccc1CC(=O)OC(C)C(=O)Nc1ccc(S(=O)(=O)N2CCCCC2)cc1 (stereo not given)	?	-14%	0%[11.6 µM]	?	·	·
Cc1ccc(-n2nnnc2SCC(=O)NCC2(N3CCOCC3)CCCCC2)cc1	?	0%	4%	?	·	·
O=C(COc1ccccc1)Nc1ccc(S(=O)(=O)Nc2ccccn2)cc1	1%	14%	-23%	-24%	-10%	·
COc1ccccc1NS(=O)(=O)c1ccc(Cl)c(NC(=S)NC(=O)C2CCCC2)c1	-8%	-13%	-13%[11.6 µM]	-5%	13µM*	30
Cc1c(C(=O)N2CCC3(CC2)OCCO3)oc2ccc(S(=O)(=O)N3CCOCC3)cc12	?	6%	3%	-16%	-15%	·
O=C(NC(=S)Nc1ccc(CN2CCOCC2)cc1)c1ccc(-c2ccc(Cl)cc2)o1	?	-28%	-3%	5%	1%	·
NC(=O)NC(=O)COC(=O)c1ccc(Cl)c(S(=O)(=O)N(Cc2ccccc2)c2ccc(Cl)cc2)c1	0%	7%	17%[11.6 µM]	?	11µM*	-20
Clc1ccc(/C=N/c2c(-c3ccco3)nc3ccccn23)cc1	?	?	-24%	·	16%	·
O=C(O)CC/C(=C\c1cccc(NC(=O)c2ccccc2Cl)c1)c1nc2ccccc2s1	-14%	1%	6%	0%	?	-20
COc1ccc(S(=O)(=O)N(CCc2ccccc2)CC(=O)Nc2cc(C)cc(C)c2)cc1OC	·	3%	·	·	·	·
Cc1csc(SCC(=O)Nc2nncs2)n1	25%	-5%	5%	15%	?	-22
O=S(=O)(c1cccs1)N1CCN(c2ccccc2)CC1	2%	5%	-13%	21%	-1%	·
O=C(NCCO)C(=O)Nc1cc2c3c(c1)CC(=O)N3CCC2	55%	4%	17%	60%	-5%	·
CC1CC2(C)Oc3ccccc3C3OCC1(CO)C(C)C32 (stereo not given)	·	-7%	0%	2%	?	6
COc1cccc(NC(=S)N2CCc3cc(OC)c(OC)cc3C2COc2ccc3c(C)cc(=O)oc3c2)c1 (stereo not given)	?	7%	-12%	5.2µM*	8.9µM*	18
CS(=O)(=O)c1ccc(C(=O)Nc2ccc(N3CCCCC3)cc2)c(Cl)c1	?	-8%	-4%	225%	·	·
O=C1C2=C(Nc3ccccc3SC2c2ccccc2C(F)(F)F)c2ccccc21 (stereo not given)	·	0%	·	·	·	·
O=C(Nc1cccc(C(F)(F)F)c1)Nc1nnc([C@@H]2C[C@H](O)[C@@H](CO)O2)s1	·	·	0%	·	·	·
